Hit rate of the full screen: of about 5,500 compounds, about 2,000 (36%) were called active. Inconclusive results (about 18%) are left out. Cut-off read from the data, not from the text of the source: active = normalized growth mostly below about 0.91 (no sharp cut-off); inconclusive = no clear call, values can overlap the other calls; inactive = mostly above about 0.92. This is one part of the list.
Experiment: chemical genetic growth profiling, strain panel (AID 1159580);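 note: tested at 20 µM; growth read once vehicle control cultures reached saturation at 30 °C; 1 = growth at the plate median or of vehicle wells; lower values mean less growth of the strain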
Details: S. cerevisiae deletion strains, growth OD

Measured: normalized growth

Cc1csc(NC(=O)Nc2ccc(C(F)(F)F)cc2)c1Cl
active: locus YLR113W, strain HOG1, active compounds read low 0.675 | locus YPL256C, strain CLN2, active compounds read low 0.724
inactive: locus YAR019C, strain CDC15, active compounds read low 0.958 | locus YBL105C, strain PKC1, active compounds read low 0.96 | locus YBR135W, strain CKS1, active compounds read low 0.948 | locus YBR136W, strain MEC1, active compounds read low 0.957 | locus YBR160W, strain CDC28, active compounds read low 0.943 | locus YDL017W, strain CDC7, active compounds read low 0.954 | locus YDL028C, strain MPS1, active compounds read low 0.962 | locus YDL101C, strain DUN1, active compounds read low 0.988 | locus YDL108W, strain KIN28, active compounds read low 0.948 | locus YDL132W, strain cdc53, active compounds read low 0.969 | locus YDL214C, strain PRR2, active compounds read low 0.836 | locus YDR052C, strain DBF4, active compounds read low 0.961 | locus YDR054C, strain cdc34, active compounds read low 0.949 | locus YDR226W, strain ADK1, active compounds read low 0.96 | locus YDR477W, strain SNF1, active compounds read low 0.905 | locus YER123W, strain YCK3, active compounds read low 0.802 | locus YER133W, strain GLC7, active compounds read low 0.897 | locus YFL009W, strain cdc4, active compounds read low 0.951 | locus YFL029C, strain CAK1, active compounds read low 0.946 | locus YFR003C, strain YPI1, active compounds read low 0.957 | locus YFR019W, strain FAB1, active compounds read low 0.884 | locus YFR028C, strain CDC14, active compounds read low 0.945 | locus YGR040W, strain KSS1, active compounds read low 0.892 | locus YGR052W, strain FMP48, active compounds read low 0.884 | locus YGR092W, strain DBF2, active compounds read low 0.861 | locus YHR030C, strain SLT2, active compounds read low 0.858 | locus YHR079C, strain IRE1, active compounds read low 0.815 | locus YHR082C, strain KSP1, active compounds read low 0.873 | locus YHR205W, strain SCH9, active compounds read low 0.78 | locus YIL147C, strain SLN1, active compounds read low 0.958 | locus YJL095W, strain BCK1, active compounds read low 0.832 | locus YJL128C, strain PBS2, active compounds read low 0.891 | locus YJL157C, strain FAR1, active compounds read low 0.849 | locus YJR016C, strain ILV3, active compounds read low 0.95 | locus YJR066W, strain TOR1 (second series), active compounds read low 0.854 | locus YJR066W, strain TOR1, active compounds read low 0.92 | locus YKL048C, strain ELM1, active compounds read low 0.892 | locus YKL067W, strain YNK1, active compounds read low 0.831 | locus YKL101W, strain HSL1, active compounds read low 0.831 | locus YKL193C, strain SDS22, active compounds read low 0.951 | locus YKL203C, strain TOR2, active compounds read low 0.957 | locus YLR133W, strain CKI1, active compounds read low 0.823 | locus YLR403W, strain SFP1, active compounds read low 0.871 | locus YML070W, strain DAK1, active compounds read low 0.802 | locus YMR001C, strain CDC5, active compounds read low 0.954 | locus YMR205C, strain PFK2 (second series), active compounds read low 0.833 | locus YMR277W, strain FCP1, active compounds read low 0.966 | locus YNL006W, strain LST8, active compounds read low 0.968 | locus YNL020C, strain ARK1, active compounds read low 0.823 | locus YNL161W, strain CBK1, active compounds read low 0.957 | locus YNL183C, strain NPR1, active compounds read low 0.829 | locus YNL207W, strain RIO2, active compounds read low 0.945 | locus YNL222W, strain SSU72, active compounds read low 0.95 | locus YNL307C, strain MCK1 (second series), active compounds read low 0.84 | locus YOL078W, strain AVO1, active compounds read low 0.946 | locus YOL136C, strain PFK27, active compounds read low 0.801 | locus YOR061W, strain CKA2, active compounds read low 0.842 | locus YOR119C, strain RIO1, active compounds read low 0.942 | locus YOR231W, strain MKK1, active compounds read low 0.762 | locus YOR329C, strain SCD5, active compounds read low 0.962 | locus YPL031C, strain PHO85, active compounds read low 0.892 | locus YPL153C, strain RAD53, active compounds read low 0.88 | locus YPL204W, strain HRR25, active compounds read low 0.868 | locus YPL209C, strain IPL1, active compounds read low 0.946 | locus YPR025C, strain CCL1, active compounds read low 0.966 | locus YPR106W, strain ISR1, active compounds read low 0.932 | locus YPR111W, strain DBF20, active compounds read low 0.927 | strain NNK1, active compounds read low 0.93 | strain TSCII, active compounds read low 0.945
